The text below walks through data of PubChem BioAssay.

Assay [1] can be described thus: compound effects on lung adenocarcinoma cell viability – A549, calcein-AM fluorescence, 48 h, basal, profiling panel (AID 1162). Also: test concentration not given here. The note with it: higher = more signal.
The nature of assay [2]: compound effects on differentiated 3T3-L1 adipocyte viability – cell-based, 3T3-L1 adipocytes, calcein-AM fluorescence, 48 h, basal, profiling panel (AID 1163). Also: test concentration not given here. The note with it: 3T3-L1 adipocytes viability, higher = more signal.
Assay [3] can be described thus: compound effects on hepatocellular carcinoma cell viability – HepG2, calcein-AM fluorescence, 48 h, basal, profiling panel (AID 1164). Also: test concentration not given here. The note with it: higher = more signal.
Assay [4] in a line: compound effects on multiple myeloma cell viability – MM1S, calcein-AM fluorescence, 48 h, basal, profiling panel (AID 1165).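 Also: viability of MM1S multiple myeloma cells under basal unstimulated conditions; test concentration not given here.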 The settings on record: higher = more signal.
Assay [5] can be described thus: calcein-AM signal in unstimulated myeloma cells – cell-based, calcein-AM fluorescence, 48 h, PK04 Diversity Set, profiling panel (AID 1166).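 Also: cells grown under basal conditions without added stimulus; test concentration not given here.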 The settings on record: RPMI8226 myeloma viability, higher = more signal.
Assay [6] in a line: JC-1 mitochondrial signal, unstimulated HepG2 cells – cell-based, JC-1 fluorescence, 24 h, 100 nL compound, profiling panel (AID 1167). Also: test concentration not given here. The note with it: HepG2 mitochondrial potential, higher = more signal.
Assay [7] in a line: JC-1 mitochondrial signal, unstimulated adipocytes – cell-based, JC-1 fluorescence, 3T3-L1 adipocytes, 24 h, 100 nL compound, profiling panel (AID 1168). Also: test concentration not given here. The note with it: JC-1 mitochondrial fluorescence, higher = more signal, called active from +8 up or from −8 down.
A short description of assay [8]: JC-1 mitochondrial signal, unstimulated myeloma cells – cell-based, JC-1 fluorescence, RPMI8226, 24 h, 100 nL compound, profiling panel (AID 1169). Also: test concentration not given here. The note with it: JC-1 mitochondrial potential fluorescence, higher = more signal.
Assay [9] in a line: JC-1 mitochondrial signal, unstimulated MM1S myeloma – cell-based, JC-1 fluorescence, 24 h, 100 nL compound, profiling panel (AID 1170). Also: test concentration not given here. The note with it: MM1S mitochondrial potential, higher = more signal.
Assay [10] can be described thus: resazurin metabolic signal in A549 cells – cell-based, resazurin fluorescence, 24 h, PK04 Diversity Set, profiling panel (AID 1171). Also: test concentration not given here. The settings on record: A549 viability, higher = more signal, called active from +8 up or from −8 down. On the technique in general: The colour change of resazurin is a common sign of viable cells or microbes.
Assay [11] in a line: resazurin metabolic signal in HepG2 cells – cell-based, resazurin fluorescence, 24 h, PK04 Diversity Set, profiling panel (AID 1172). Also: test concentration not given here. The note with it: HepG2 viability, higher = more signal.
Assay [12] is described as follows: budding yeast growth changes without added modifier – OD600, strain BY4716, 24 h, basal condition, primary screen (AID 1173). The settings on record: S. cerevisiae BY4716 growth, OD600, 24 h; higher = more signal, called active from +8 up or from −8 down.
Assay [13] can be described thus: viability profiling in MM1S myeloma cells – cell-based, resazurin fluorescence, basal, 24 h, PK04 Diversity Set, profiling panel (AID 1174). Also: test concentration not given here. The note with it: higher = more signal, called active from +8 up or from −8 down.
In assay [14] the target is Dihydroorotate dehydrogenase (quinone), mitochondrial (Plasmodium falciparum (isolate 3D7)) (UniProt Q08210). Put plainly: inhibition of P. falciparum DHODH – biochemical, C-terminal His tag, absorbance 600 nm, primary screen (AID 1175).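 Also: recombinant parasite enzyme with a five histidine tag at its C terminus; test concentration not given here.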 The settings on record: PfDHODH enzyme, DCIP absorbance 600 nm; higher = more signal, called active from +8 up or from −8 down.
Dihydroorotate dehydrogenase (quinone), mitochondrial (Plasmodium falciparum (isolate 3D7)), sequence (Q08210 whole entry, looked up): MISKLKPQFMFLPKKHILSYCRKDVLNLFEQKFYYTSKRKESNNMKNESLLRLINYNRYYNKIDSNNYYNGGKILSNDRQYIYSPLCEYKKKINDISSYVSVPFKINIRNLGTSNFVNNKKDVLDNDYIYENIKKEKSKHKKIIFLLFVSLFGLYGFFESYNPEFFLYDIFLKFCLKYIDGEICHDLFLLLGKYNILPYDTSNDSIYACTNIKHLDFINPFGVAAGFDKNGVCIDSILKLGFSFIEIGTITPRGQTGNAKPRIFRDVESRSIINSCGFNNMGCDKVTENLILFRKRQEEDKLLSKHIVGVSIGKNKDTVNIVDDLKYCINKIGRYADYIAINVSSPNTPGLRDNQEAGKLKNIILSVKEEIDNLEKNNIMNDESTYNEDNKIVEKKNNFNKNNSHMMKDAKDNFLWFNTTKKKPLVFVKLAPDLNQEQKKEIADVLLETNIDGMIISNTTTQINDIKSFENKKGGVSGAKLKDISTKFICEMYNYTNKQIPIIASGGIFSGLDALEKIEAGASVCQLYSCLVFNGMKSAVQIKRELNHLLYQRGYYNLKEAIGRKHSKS
A short description of assay [15]: inhibition of PAO1 biofilm formation – strain PAO1, LB-PBS medium, absorbance 600 nm, primary screen (AID 1176). Also: test concentration not given here. The settings on record: P. aeruginosa PAO1 growth/biofilm, A600, 12 h; higher = more signal.
Assay [16] in a line: growth modulation of vineyard yeast isolate – strain RM11-1a, OD600, basal, 24 h, primary screen (AID 1177).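 Also: cultures grown under basal conditions with no added stressor; test concentration not given here.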 The settings on record: S. cerevisiae RM11-1a growth, OD600, 24 h; higher = more signal, called active from +8 up or from −8 down.
The nature of assay [17]: growth of efflux-deficient E. coli DRC39 – strain DRC39, OD650, 24 h, E. coli filamentation inducers, primary screen (AID 1178).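 Also: growth measured as culture turbidity by optical density at 650 nm; test concentration not given here.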 The note with it: E. coli DRC39 acrAB, higher = more signal, called active from +8 up or from −8 down.
Assay [18] can be described thus: growth of efflux-deficient E. coli DRC39 – strain DRC39, OD650, 48 h, E. coli filamentation inducers, primary screen (AID 1179).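 Also: screen aims at cell division blockers that make cells filament.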 The note with it: E. coli DRC39 delta-acrAB growth, higher = more signal, called active from +8 up or from −8 down.
A short description of assay [19]: viability profiling in RPMI8226 myeloma cells – cell-based, resazurin fluorescence, basal, 24 h, PK04 Diversity Set, profiling panel (AID 1180).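 Also: RPMI8826 multiple myeloma cell line at 5000 cells per well; test concentration not given here.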 The note with it: higher = more signal.
The target in assay [20] is E3 ubiquitin-protein ligase XIAP (Homo sapiens) (UniProt P98170). The assay is described as follows: small molecules binding XIAP protein – biophysical, small-molecule microarray, fluorescence 635 nm, primary screen (AID 1181).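 Also: score merges 667 nm emission and signal to noise over triplicate slides.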 The settings on record: higher = more signal.
E3 ubiquitin-protein ligase XIAP (Homo sapiens), sequence (P98170 whole entry, looked up): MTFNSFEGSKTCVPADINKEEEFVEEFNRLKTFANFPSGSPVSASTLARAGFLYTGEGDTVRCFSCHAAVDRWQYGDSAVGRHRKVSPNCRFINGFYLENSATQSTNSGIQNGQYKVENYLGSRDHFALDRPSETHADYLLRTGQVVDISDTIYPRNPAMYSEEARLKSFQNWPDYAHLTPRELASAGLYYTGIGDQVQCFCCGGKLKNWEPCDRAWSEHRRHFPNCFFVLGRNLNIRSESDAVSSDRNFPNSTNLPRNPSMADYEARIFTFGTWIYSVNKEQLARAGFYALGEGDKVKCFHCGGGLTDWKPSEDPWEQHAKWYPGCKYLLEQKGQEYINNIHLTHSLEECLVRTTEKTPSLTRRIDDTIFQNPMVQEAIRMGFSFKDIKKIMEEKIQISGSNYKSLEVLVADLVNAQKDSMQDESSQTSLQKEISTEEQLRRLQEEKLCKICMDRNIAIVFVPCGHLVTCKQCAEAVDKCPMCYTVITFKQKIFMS

The structures appear in SMILES notation. Active and inactive are the calls of the source. Unless noted, no rule for the calls is given here.

In the case of `CCOC(=O)C[C@H]1[C@H](OC(=O)c2ccc(-c3ccccc3)cc2)[C@@H](NC(=O)Cc2ccc(OC)cc2)c2cc(OCCCO)ccc2N1C(=O)c1ccc2ccccc2n1`, the z-score in assay [1] is -0.315; in [2], -0.357; in assay [3], 0.143; in [4], -0.514; in [5] it was -0.129; in assay [6], 0.176. The z-score in assay [7] was 0.824 (inactive); in assay [8] it was 0.0708; in assay [9], -0.625; in [10] it was 0.596 (inactive); in assay [11], -0.458; in [12], -0.533 (inactive). Also, the z-score is -0.607 (inactive) in [13]; 0.055 (inactive) in assay [15]; -0.586 (inactive) in [16]; -0.536 (inactive) in assay [17]; -0.485 (inactive) in assay [18]; -0.893 in assay [19]. For the same compound, the composite z-score was -0.236 (inactive) in assay [14] and 0.091 in [20].

For `CCCC[C@@H]1C[C@H]1[C@@H](NC(=O)c1ccc(-c2ccccc2)cc1)c1ccc(-c2ccccc2)cc1`, the z-score is -1.78 in assay [1]; 0.441 in assay [2]; -0.997 in assay [3]; -2.17 in assay [4]; -2.33 in [5]; -0.922 in assay [6]. The z-score in assay [7] is -0.949 (inactive); in assay [8], 0.196; in assay [9] it was -0.391; in [10] it was 0.719 (inactive); in [11], 0.543; in [12], -0.498 (inactive). Further, the z-score in [13] was -0.271 (inactive); in assay [15] it was 0.315 (inactive); in assay [16], 0.0066 (inactive); in assay [17] it was -0.836 (inactive); in assay [18], -1.19 (inactive); in [19], -0.0454. Besides, the composite z-score in [14] was -1.12 (inactive); in assay [20] it was 0.359.

As to `O=c1cccc(CCc2ccccc2)o1`, the z-score is -0.0082 in assay [1]; -0.519 in assay [2]; 0.926 in [3]; -0.441 in assay [4]; -0.709 in [5]; -0.903 in assay [6]. The z-score in [7] was -0.352 (inactive); in assay [8] it was -0.976; in [9], 0.226; in assay [10], -0.574 (inactive); in assay [11] it was -0.523; in assay [12], -3.45 (inactive). Moreover, the z-score in assay [13] was -0.0074 (inactive); in assay [15], -0.156 (inactive); in [16], -0.259 (inactive); in [17], -0.74 (inactive); in [18], -0.608 (inactive); in [19] it was -0.753. For the same compound, the results for the composite z-score in assay [14] and in [20] were -1.19 (inactive) and 0.273, respectively.

Regarding `CCCCCN1CC=CC23O[C@@H]4/C=C\CCC(C)OC(=O)C4[C@H]2C(=O)N(CCCCCO)[C@@H]3C1=O` (stereo not given in full), the z-score in assay [1] is -0.213; in assay [2], 1.56; in assay [3] it was 0.167; in assay [4], 0.599; in assay [5] it was -0.0704; in assay [6], -0.356. Moreover, the z-score in assay [7] was 0.637 (inactive); in [8] it was -0.982; in assay [9], -0.617; in [10], 0.475 (inactive); in assay [11] it was 0.58; in [12] it was -1.12 (inactive). The z-score in assay [13] is 0.699 (inactive); in assay [15], 0.357 (inactive); in [16] it was -1.01 (inactive); in [17], 0.683 (inactive); in [18] it was 0.389 (inactive); in assay [19], 0.522. Besides, the results for the composite z-score in assay [14] and in assay [20] were 0.121 (inactive) and -0.144, respectively.

Take `NC(=O)NCC#Cc1ccc2c(c1)[C@]1(C(=O)N2)[C@H](C(=O)N2CCCCCCC2)[C@H]2C(=O)O[C@H](c3ccccc3)[C@H](c3ccccc3)N2[C@@H]1c1ccc(OCCO)cc1`: the z-score in [1] was -0.0962; in [2] it was -0.15; in [3], -1.09; in assay [4] it was -0.682; in assay [5], -0.365; in [6], -1.79. Moreover, the z-score in [7] was -2.9 (inactive); in assay [8], -0.165; in assay [9], -0.781; in assay [10], -0.316 (inactive); in [11], -0.3; in assay [12], 1.84 (inactive). Further, the z-score in assay [13] was -0.36 (inactive); in assay [15] it was 2.1 (inactive); in [16], 2.12 (inactive); in assay [17], 0.049 (inactive); in [18], -0.318 (inactive); in assay [19], -0.831. Besides, the composite z-score in assay [14] was 0.835 (inactive); in assay [20], 0.0368.

For `COC(=O)C1=CC(CCCO)=CC(C2CC2)N(Cc2sc3ccccc3c2Cl)C=C1C(=O)OC` (stereo not given), the z-score is -0.637 in assay [1]; 0.326 in assay [2]; -0.514 in [3]; -2.99 in assay [4]; -4.06 in assay [5]; 0.00468 in assay [6]. For the same compound, the z-score in assay [7] is 0.235 (inactive); in assay [8] it was -0.915; in [9], 0.00801; in assay [10] it was 0.0509 (inactive); in assay [11] it was -0.908; in assay [12], -1.32 (inactive). For the same compound, the z-score in [13] is -0.944 (inactive); in assay [15], -0.0065 (inactive); in [16], 1.61 (inactive); in assay [17], 0.386 (inactive); in [18] it was -0.444 (inactive); in assay [19], -0.691. Besides, the composite z-score was -4.56 (inactive) in assay [14] and -0.0172 in [20].

Consider `COC(=O)c1c(CC[C@@H](CO)NC(=O)N[C@@H](Cc2ccccc2)Cn2cc(C3(O)CCCCC3)nn2)oc(C(C)=O)c1C(=O)OC`, for which the z-score in assay [1] is 0.548; in [2], 2.01; in [3], -0.889; in [4], 0.513; in [5], -1.69; in [6], 0.384. The z-score was 0.349 (inactive) in [7]; -0.614 in assay [8]; -0.403 in [9]; 0.215 (inactive) in assay [10]; -0.172 in assay [11]; -3.95 (inactive) in [12]. In addition, the z-score in [13] was 1.37 (inactive); in assay [15] it was -0.452 (inactive); in assay [16] it was -2.6 (inactive); in assay [17], 1.05 (inactive); in [18], 0.874 (inactive); in assay [19], 0.428. Also, the composite z-score in assay [14] is -4.08 (inactive); in assay [20] it was 0.0762.

As for `CC(C)CNC(=O)[C@@H]1c2ccccc2C(=O)N(Cc2cc(C(F)(F)F)cc(C(F)(F)F)c2)[C@H]1c1ccc(CO)cc1`, the z-score was 0.099 in [1]; 0.628 in [2]; -0.155 in assay [3]; 0.37 in assay [4]; -0.754 in assay [5]; 0.363 in assay [6]. The z-score in assay [7] is -0.861 (inactive); in assay [8], 0.428; in assay [9] it was 1.25; in [10] it was -0.0372 (inactive); in [11], -1.16; in [12], 0.578 (inactive). In addition, the z-score in assay [13] was 0.889 (inactive); in assay [15] it was -0.171 (inactive); in assay [16], 0.927 (inactive); in [17], 0.898 (inactive); in [18], 0.343 (inactive); in assay [19], 1.29. Also, the figures for the composite z-score in assay [14] and in assay [20] were -0.697 (inactive) and -0.198, respectively.

On to `[N-]=[N+]=Nc1ccccc1[C@@H]1OC(c2ccc(OCCCO)cc2)=N[C@]1(CCS(=O)(=O)c1ccccc1)C(=O)N1CCOCC1`, for which the z-score in assay [1] was 1.53; in [2] it was 0.293; in assay [3], 1.33; in assay [4], 0.0503; in assay [5], -0.908; in assay [6] it was 0.431. Besides, the z-score in assay [7] is 0.406 (inactive); in [8], -0.746; in [9] it was -0.799; in assay [10], -0.549 (inactive); in [11], -0.167; in assay [12] it was 0.907 (inactive). Besides, the z-score is -0.638 (inactive) in assay [13]; 0.507 (inactive) in assay [15]; 1.9 (inactive) in [16]; -0.311 (inactive) in [17]; 0.0945 (inactive) in [18]; -1.19 in assay [19]. Besides, the composite z-score in assay [14] is 1.56 (inactive); in assay [20] it was 0.182.
